HSD17B inhib: HSD17B dehydrogenase inhibition | Q99714 | recombinant HSD17B10, NADH fluorescence kinetic | Potency, µM (top dose mostly 57.1 µM), for the others: at the highest dose activity change, negative = inhibition, actives largely listed as inhibitors | hit rate 7.6% among 75,000 | AID 893;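 further: the protocol describes HADH2 (HSD17B10) and not the HSD17B4 of the title; potency means the concentration at half of the fitted maximal effect; on the % scale 0 is the no-effect control and ±100 the full control effect; nearly all actives have a fitted effect of over 70% in size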
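His-tagged E. coli-expressed HADH2 at 20 nM in 100 mM Tris-HCl pH 9.0 with 0.01 % Tween-20, preincubated 15 min with compound at room temperature. Reaction with 1 mM NAD+ and 90 uM beta-hydroxybutyryl coenzyme A; NADH fluorescence (360/450 nm) read kinetically over 4 min, last minus first point.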
HADH2 inhib: inhibitors of human HADH2 dehydrogenase | Q99714 | recombinant HADH2, NADH fluorescence, beta-hydroxybutyryl-CoA | Potency, µM (doses to about 57.1 µM), for the others: at the highest dose activity change, negative = inhibition, most hits filed as inhibitors | hit rate 3.4% among 73,000 | AID 886; further: potency means the concentration at half of the fitted maximal effect; on the % scale 0 is the no-effect control and ±100 the full control effect; nearly all actives have a fitted effect of over 60% in size
Target sequence (Q99714 whole entry, looked up, one chain of several): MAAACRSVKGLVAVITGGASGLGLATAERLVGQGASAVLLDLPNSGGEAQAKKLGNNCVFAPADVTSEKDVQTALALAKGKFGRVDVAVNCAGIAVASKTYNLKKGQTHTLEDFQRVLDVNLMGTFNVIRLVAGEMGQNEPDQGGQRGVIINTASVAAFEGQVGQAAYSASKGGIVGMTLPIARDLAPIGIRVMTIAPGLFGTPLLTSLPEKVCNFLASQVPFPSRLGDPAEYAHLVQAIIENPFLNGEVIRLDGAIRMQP
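E. coli-expressed His-tagged HADH2 tested at 20 nM in alkaline Tris buffer (pH 9.0); oxidation of 90 uM beta-hydroxybutyryl-CoA with 1 mM NAD+ tracked fluorimetrically for 4 min.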
A350 fluor: A350 region autofluorescence; Compound autofluorescence, 340/450 nm, Alexa 350 dye-equivalents; active compounds read high; max dye-equivalent concentration, M; hit rate 11% among 59,000; AID 590; in the data active means max dye-equivalent concentration above about 10 nM; inconclusive means mostly about 1.1 nM to 9.6 nM
PK Bst: alters activity of Bacillus stearothermophilus pyruvate kinase; purified pyruvate kinase, luminescence ATP production; ribose 5-phosphate activator present at AC10; Potency, µM; hit rate 1.2% among 51,000; AID 361; in the data active means potency below about 11 µM; inconclusive means mostly about 12 µM to 25 µM;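 the screen sought inhibitors and activators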;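 further: potency means the concentration at half of the fitted maximal effect; scaled between full activation by ribose 5 phosphate and full inhibition by luteolin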
AID923: qHTS Assay for Allosteric/Competitive Inhibitors of Caspase-1: Spectroscopic Profiling in AFC Spectral Region; compound fluorescence, AFC spectral region (405/520 nm); Potency, µM (doses to about 57.5 µM), for inactives: top-dose fluorescence increase, hits mostly activators; hit rate 1.1% among 75,000; further: potency means the concentration at half of the fitted maximal effect; 0% is about no effect
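Titrations up to 57 uM read every 20 sec for 3 min (405/520 nm) with 50 nM caspase 1 and 5 uM Ac-WEHD-AFC, pH 7.5 HEPES buffer. Fluorescence-vs-time intercept gave baseline, scaled against on-plate AFC standard.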
4-MU autofl: compounds fluorescent in 4-MU spectral region; AID 589; hit rate 11% among 59,000; compound autofluorescence, 340/450 nm, 4-MU equivalents; active compounds read high; max dye-equivalent concentration, M; in the data active means max dye-equivalent concentration above about 10 nM; inconclusive means mostly about 1.1 nM to 9.6 nM
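Compounds in 100 mM Tris, pH 8.0, incubated 15 min at room temperature, then fluorescence read at 340 nm excitation/450 nm emission. Signal converted to 4-MU dye-equivalent concentration using an on-plate six-point 4-MU standard curve.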
* = called active by the depositor; i = inactive; ? = inconclusive; / = not tested or not shown; ! = not confirmed by another sample; [ ] = another dose, or the depositor's remark. Sampled rows, rich in hits. Any-hit rate of the full collection: about 13%. Unless noted, the call rests on the fitted dose curve; in most records, active means well fitted curve in the direction sought with a large enough effect; inconclusive means small, poorly fitted or top-dose-only effect, or another doubt; inactive means no such curve, though single readings can be large; an effect the other way counts as inactive or inconclusive.

SMILES | HSD17B inhib | HADH2 inhib | A350 fluor | PK Bst | AID923 | 4-MU autofl
CS(=O)(=O)c1ccc(CNC(=O)[C@H]2C[C@@H]2[C@H](NP(=O)(c2ccccc2)c2ccccc2)c2ccccc2)cc1 | 4% | -2% | / | / | -4% | /
CC(C)(C)N1C(=O)[C@H]2[C@@H]3[C@H](O)C=CC(=O)[C@H]3CC[C@H]2C1=O | 2%[11.4 µM] | 4%[11.4 µM] | / | / | -1%[11.5 µM] | /
CC(C)c1nc2oc3c(NCc4cccnc4)ncnc3c2c2c1CCC2 | 13µM* | 25µM* | i | >57 | -3% | i
COC(=O)[C@@]1(Cc2ccc(OC)cc2)[C@H]2c3cc(C(=O)N4CCCC4)n(CCc4c[nH]c5ccc(OC)cc45)c3C[C@H]2CN1C(=O)c1ccccc1 | 4% | 1% | / | / | 1% | /
Cc1nc(NC(=O)c2ccco2)sc1C(=O)Nc1ccc(Br)cc1 | -6% | -4% | 1.1e-08M* | >57 | 0% | 1.1e-08M*
CC(=O)Nc1ccc(-c2nc3c(C)cccc3[nH]2)cc1 | 32µM* | 32µM* | i | / | 0% | i
Cn1c(N)c(C(=O)COC(=O)c2cc(-c3ccco3)nc3ccccc23)c(=O)n(Cc2ccccc2)c1=O | 10µM* | / | / | / | 4% | /
Cn1c(=O)c(-c2ccc(F)cc2)nc2cncnc21 | ? | -4% | ? | / | 10% | ?
Nc1ncnc2c1c(-c1ccc(Oc3ccccc3)cc1)cn2C1CCCC1 | 32µM* | ? | i | / | -2% | i
COCCOC(=O)c1c(C)n(C)c2ccc(OC(=O)C3CC3)cc12 | 4% | 4% | 1.8e-08M* | i | 0% | 1.2e-08M*
O=c1cc(-c2ccccc2)[nH]c2ccccc12 | ? | -13% | i | / | 1% | i
COc1ccc(OC)c(-c2cc(C(=O)NCc3ccco3)no2)c1 | -15% | 39% | 2.5e-07M* | / | -2% | 1.2e-07M*
FC(F)(F)c1cnc2c(c1)Nc1ccccc1S2 | -2% | 1% | ? | / | 4% | ?
c1cc(-c2nc3cc(Oc4ccc5oc(-c6ccncc6)nc5c4)ccc3o2)ccn1 | 2.5µM* | -14% | ? | >57 | -2% | ?
CN1CCN(CCCNC(=O)c2ccc3c(c2)N(Cc2ccccc2)CCS3)CC1 | 25µM* | ? | / | / | 13% | /
CC1(C(=O)CSc2nc3ccccc3s2)CCC(=O)O1 (stereo not given) | / | / | i | 10* | / | i
CC(=O)Nn1c(-c2ccccc2)cc2ccccc21 | 32µM* | -25% | i | >57 | -1% | i
COC(=O)c1[nH]c2cccc(OC)c2c1NC(=O)CN1CCN(c2cccc(OC)c2)C(C)C1 (stereo not given) | 25µM* | ? | ? | >57 | 1% | i
COc1ccc(CNc2cc(-c3cccc(C#N)c3)ncn2)c(OC)c1 | 3% | 6% | i | / | 3% | i
CNc1ncnc2c1ncn2[C@H]1C[C@@H](OP(=O)(O)O)[C@H](COP(=O)(O)O)O1 | 5% | -16% | i | / | 0% | i
CC(=O)C(C(C)=O)c1c(Cl)c(O)c(O)c2c(C(=O)c3ccccc3)coc12 | 7.9µM* | 0.79µM* | i | >57 | 0% | i
Cc1ccc2cccnc2c1 | 5% | -1% | / | / | -1% | /
COc1cccc(-c2cc(C(=O)Nc3cccc(O)c3)no2)c1 | -21% | 3% | i | 5.6* | 0% | i
C[C@@H]1CNCCN1S(=O)(=O)c1cccc2cnccc12 | -10% | ? | ? | / | 1% | ?
CN(C)C[C@@H](O)c1ccc(Cl)c2ccccc12 | 17%[11.4 µM] | 0%[11.4 µM] | i | / | 1%[11.5 µM] | i
SMILES | HSD17B inhib | HADH2 inhib | A350 fluor | PK Bst | AID923 | 4-MU autofl
Cc1cccc(C)c1NS(=O)(=O)c1ccc(F)cc1 | -15% | -2% | i | ? | 0% | i
COc1ccc(CNc2oc(COc3ccc(Cl)cc3)nc2C#N)cc1 | / | / | i | >26 | / | i
O=C(CSc1nnc(-c2cccnc2)o1)c1cc2ccccc2oc1=O | ? | -22% | ? | >57 | 0% | ?
CC1(C)C=Cc2cc3ccc(=O)oc3cc2O1 | 32µM* | / | / | / | 3% | /
C[C@H]1[C@H](C)CC[C@]2(C(=O)O)CC[C@]3(C)C(=CCC4[C@@]5(C)C[C@@H](O)[C@H](O)[C@@](C)(CO)[C@@H]5CC[C@]43C)[C@H]12 (stereo not given in full) | -6% | / | / | / | 0% | /
CCOC(=O)C1(O)Oc2cc(OC)cc(OC)c2C(=O)C1c1ccccc1 (stereo not given) | -2% | / | / | / | -1% | /
O=C(NCCN1CCOCC1)c1ccc(=O)oc1 | / | / | 7.2e-08M* | >11 | / | 6.5e-08M*
Cc1cc(NC(=O)c2ccc3c(c2)C(=O)N(C2CCCCC2)C3=O)no1 | 1% | 9% | / | / | 2% | /
O=C(NCCN1CCOCC1)c1ccc2c(c1)N(Cc1ccccc1)CCS2 | 25µM* | ? | / | / | 13% | /
COc1cc(O)cc(/C=C/c2ccccc2)c1 | 20µM* | / | / | / | -1% | /
Cc1ccc(-c2cc3nc4c(c(=O)n3[nH]2)CCCC4)cc1 | 7.9µM* | -4% | / | / | -1% | /
CC(=O)Nc1ccc2nc(-c3ccccn3)[nH]c2c1 | 3.2µM* | ? | ? | ? | 3% | ?
O=C(c1ccc(=O)oc1)N1CCOCC1 | / | / | 1.9e-07M* | >11 | / | 1.8e-07M*
CC1=C(C(=O)Nc2ccccc2C)C(c2ccc(C)o2)N2C(=O)CSC2=N1 (stereo not given) | -1% | 2% | ? | >57 | 1% | ?
O=C(O)[C@@H]1CCCN1Cc1cc2ccccc2c2ccccc12 | 7%[11.4 µM] | 12%[11.4 µM] | i | / | 1%[11.5 µM] | i
Cc1cccc(C)c1OCC(O)CNS(=O)(=O)c1ccccc1C(=O)N1CCCCC1 (stereo not given) | / | / | i | >26 | / | i
CCOc1cc2[nH]c(=O)n(CCCCC(=O)NC3CCCCC3)c(=O)c2cc1OCC | 32µM* | 4% | i | >57 | 2% | i
O=C(O)[C@H](CCc1ccccc1)N1C(=O)c2ccccc2C1=O | 5%[11.4 µM] | 0%[11.4 µM] | i | / | 2%[11.5 µM] | i
CN(C)C(=O)c1ccc(-c2ccc3ncnc(N4CCC(C(=O)O)CC4)c3c2)cc1 | ? | 12% | i | / | 2% | i
O=C1CCCC(O)=C1C(C#Cc1ccccc1)C1=C(O)CCCC1=O | ? | 13µM* | i | >57 | 1% | i
C[C@@]12CC[C@H]3[C@H](CC=C4C[C@@H](O)CC[C@@]43C)[C@@H]1CC[C@@H]2N(CCO)CCO | 13%[11.4 µM] | 7%[11.4 µM] | i | / | 4%[11.5 µM] | i
O=C(Nc1ccc(N2CCOCC2)cc1)C1CC1 | 6% | -10% | i | >57 | 4% | i
COc1ccc(-c2nc(C#N)c(NCc3ccc(F)cc3)o2)cc1OC | 32µM* | ? | ? | >57 | 0% | ?

Bioassay records: PubChem BioAssay, National Center for Advancing Translational Sciences (NCATS)
